Values joined by “and” are separate entries in the source; they are usually repeats but may differ in a detail not shown here. Identical values can stand only once. Results filed as inconclusive are left out. A structure can be active in one record and inactive in another. Active and inactive are the calls of the source. How the source made its calls: active means hit-call score of the fitted dose curve at least 0.9, where 1 is the maximum; inconclusive means response in the unintended direction; inactive means score below 0.9.
Key:
[1] = ATG_XTT_Cytotoxicity: Cytotoxicity Assessment in the Attagene TRANS-FACTORIAL HepG2 Assay (AID 2283584);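 on AC50: XTT signal for cell number as viability in transfected HepG2 cells; cells exposed to compound for 24 h before reading; active means loss of viability signal versus DMSO baseline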
Outline: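 HepG2 cells transiently transfected with GAL4-UAS multiple reporter units, dosed 24 h; cytotoxicity read by XTT as loss of signal versus DMSO baseline.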

[2] = target: Cellular tumor antigen p53 (Homo sapiens) (UniProt P04637); experiment: TOX21_p53_BLA_p2_ratio: Tox21 HCT-116 p53 Agonism Beta-lactamase Assay, Ratio, Phase 2 (AID 2283592)
Chain of Cellular tumor antigen p53 (Homo sapiens) (P04637 whole entry, looked up): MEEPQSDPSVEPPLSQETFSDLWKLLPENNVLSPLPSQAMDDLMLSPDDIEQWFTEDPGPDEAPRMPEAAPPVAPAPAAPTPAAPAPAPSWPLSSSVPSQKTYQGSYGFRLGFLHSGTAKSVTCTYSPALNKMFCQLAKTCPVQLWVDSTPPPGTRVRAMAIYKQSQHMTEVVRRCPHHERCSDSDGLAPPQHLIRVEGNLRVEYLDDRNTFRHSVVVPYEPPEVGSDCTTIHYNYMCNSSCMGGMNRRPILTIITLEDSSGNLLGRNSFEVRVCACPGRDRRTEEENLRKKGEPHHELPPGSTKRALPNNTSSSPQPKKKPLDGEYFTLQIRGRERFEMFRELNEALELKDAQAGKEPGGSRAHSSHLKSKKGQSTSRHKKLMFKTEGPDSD
Outline: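 HCT-116 cells with p53-responsive beta-lactamase reporter, 4000 cells/well, preincubated 5 h, then compound in DMSO (217-fold dilution) for 16 h at 37C. CCF4-AM substrate 2 h at room temperature; 460/530 nm emission ratio fitted upward versus DMSO.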

[3] = TOX21_p53_BLA_p3_viability: Viability Assessment in the Tox21 HCT-116 p53 Agonism Beta-lactamase Assay, Phase 3 (AID 2283593);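 further: cells exposed to compound for 16 h before reading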
Outline: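 HCT116 cells, 4000/well, dosed 5 h after plating by pin transfer (217-fold dilution from DMSO stock) and incubated 16 h at 37C, 5% CO2. Viability read as ATP luminescence with CellTiter-Glo after 30 min at room temperature.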

[4] = target: Cellular tumor antigen p53 (Homo sapiens) (UniProt P04637); experiment: TOX21_p53_BLA_p3_ratio: Tox21 HCT-116 p53 Agonism Beta-lactamase Assay, Ratio, Phase 3 (AID 2283596)
Outline: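 HCT116 p53-bla cells (4000/well) given compound in DMSO (217-fold dilution) after 5 h, incubated 16 h at 37C. CCF4-AM substrate 2 h at room temperature; 460/530 nm emission ratio, gain fitted against DMSO.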

[5] = TOX21_p53_BLA_p4_viability: Viability Assessment in the Tox21 HCT-116 p53 Agonism Beta-lactamase Assay, Phase 4 (AID 2283597);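 further: hits lower the luminescence signal meaning cytotoxicity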
Outline: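 HCT-116 p53-bla cells, 4000/well, dosed after 5 h attachment and incubated 16 h at 37 °C, 5% CO2. Viability from CellTiter-Glo ATP luminescence after 30 min at room temperature, taken after the beta-lactamase read; loss of signal indicates cytotoxicity.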

[6] = TOX21_p53_BLA_p5_viability: Viability Assessment in the Tox21 HCT-116 p53 Agonism Beta-lactamase Assay, Phase 5 (AID 2283600)
Outline: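 HCT-116 p53 beta-lactamase reporter cells, 4000/well, were exposed to compound (pin transfer, 217-fold dilution) for 16 hours at 37C. Cellular ATP was read by CellTiter-Glo luminescence after 30 min at room temperature.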

[7] = target: Cellular tumor antigen p53 (Homo sapiens) (UniProt P04637); experiment: TOX21_p53_BLA_p4_ratio: Tox21 HCT-116 p53 Agonism Beta-lactamase Assay, Ratio, Phase 4 (AID 2283601)
Outline: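 HCT-116 p53 beta-lactamase reporter cells (4000/well) preincubated 5 h, then compound (217-fold dilution of DMSO stock) for 16 h at 37C. CCF4-AM substrate added 2 h at room temperature; 460/530 nm emission ratio fitted upward versus DMSO.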

[8] = target: Cellular tumor antigen p53 (Homo sapiens) (UniProt P04637); experiment: TOX21_p53_BLA_p5_ratio: Tox21 HCT-116 p53 Agonism Beta-lactamase Assay, Ratio, Phase 5 (AID 2283599)
Outline: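 HCT-116 p53-bla cells (4000/well) plated 5 h, dosed with compound (217-fold DMSO dilution) for 16 h at 37 C; CCF4-AM substrate 2 h at room temperature. Activity is the 460/530 nm emission ratio (405 nm excitation), fitted in gain-of-signal direction versus DMSO.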

Measured: AC50

NNc1nc(-c2ccc([N+](=O)[O-])cc2)cs1
active: [2] 40.1 µM | [4] 55.7 µM | [5] 46.1 µM | [7] 43.5 µM
inactive: [1] | [3] | [6]

Cc1ccc(C(=O)c2ccccc2)cc1
inactive: [1] | [2] | [4] | [5] | [7]

O=C(Nc1ccc(Cl)c(Cl)c1)c1cc(Cl)cc(Cl)c1O
active: [1] 43.1 µM | [2] 0.354 µM | [3] 989 nM | [4] 0.434 µM | [5] 0.671 µM | [7] 2.77 µM
inactive: [6]

CCOC(=O)CN[C@@H](C(=O)N1CC[C@H]1C(=O)NCc1ccc(/C(N)=N/O)cc1)C1CCCCC1
inactive: [1] | [2] | [3] | [4] | [5] | [6] | [7]

COCN(COC)c1nc(N(COC)COC)nc(N(COC)COC)n1
inactive: [2] | [4] | [5] | [8] | [6]

CCCCCCCCCCCCOC(=O)c1cc(O)c(O)c(O)c1
active: [2] 24.7 µM and 32.4 µM | [3] 49.2 µM and 77.1 µM | [4] 57.6 µM and 81.5 µM | [5] 46.1 µM and 30.9 µM | [6] 41.2 µM and 78.9 µM | [7] 53 µM and 36.9 µM

C=CC(C)(CCC=C(C)C)OC(C)=O (centres undefined)
inactive: [2] | [3] | [4] | [5] | [8] | [7]

CCOC(C)=O
inactive: [2] | [3] | [4] | [5] | [6] | [7]

CCN(CC)CC
inactive: [1] | [3] | [6] | [7]

CCCCCCCCCCCCCCCC(=O)OC
inactive: [1] | [5]

CCCCCCCCCCCC(=O)NCCCN(C)C
active: [2] 87.1 µM | [3] 47300 nM | [4] 87.2 µM | [5] 29 µM | [6] 65.7 µM | [7] 59.8 µM
inactive: [1]

CCCCCCC(C)(C)C(=O)O
inactive: [4]

C[C@]12CC[C@@H]3c4ccc(O)cc4CC[C@H]3[C@@H]1C[C@@H](O)[C@@H]2O
inactive: [1] | [2] | [3] | [4] | [5] | [6] | [7]

CC(C)(O)C(=O)c1ccccc1
inactive: [1] | [2] | [3] | [6]

Cc1cc(=O)oc2cc(O)ccc12
inactive: [1] | [2] | [3] | [4] | [5] | [6] | [7]
active: [7] 53.2 µM and 54.1 µM

O=C(O)c1cccc(C(=O)O)n1
inactive: [2] | [3] | [4] | [6] | [7]

Cc1cc(C(C)(C)C)c(O)c(C(C)(C)C)c1
inactive: [2] | [3] | [4] | [5] | [8] | [6] | [7]

Clc1ccc(Nc2nnc(Cc3ccncc3)c3ccccc23)cc1
inactive: [1] | [2] | [4] | [8] | [7]

CCCC=O
inactive: [1] | [5] | [6]

O=C1c2ccccc2C(=O)c2c(O)c(O)cc(O)c21
inactive: [1] | [4] | [5] | [8] | [6]
active: [2] 42.8 µM | [7] 50.1 µM

Reference: PubChem BioAssay (EPA / NIEHS)
